This note sets out measurements from PubChem BioAssay (NCI).

The structures appear in SMILES notation. The panel holds about 83,000 compounds, 20% with a hit somewhere; the sample as a whole holds those more often.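 Growth was measured after 48 h exposure to one concentration of compound in 96-well plates. Values under 10 count as active.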 Active and inactive are the calls of the source.

One assay relates to NCI-H23 lung. The experiment in a line: NCI-60 one-dose screen, 48 h (100 = growth as untreated, 0 = no growth, -100 = all killed). As to conditions: 10 µM unless noted.
Regarding `O=C(Nc1ccc(-n2ccc3c(NC(=O)c4ccccc4)nccc32)cc1)c1ccc(N2CCOCC2)c(C(F)(F)F)c1`, the growth was 37.4% (inactive).
On the same count and under the same terms, with `COc1cc(/C=C/c2cc(/C=C/c3ccc(O)c(OC)c3)n(C(=O)Nc3ccc(F)c(Cl)c3)n2)ccc1O` the figure was -12.9% (active).
`COc1cc(OC)c2sc(-c3ccc(-n4cncc4-c4ccc(OC)c(N)c4)cc3)nc2c1`: the growth is 87.4% (inactive).
Same read-out and setting: under `COc1ccc(C2=NNC(c3ccc(Oc4nc5c(c(=O)n(C)c(=O)n5C)n4C)c(OC)c3)C2)cc1` (centres undefined) stands 103% (inactive).
For `NS(=O)(=O)c1ccc(CCn2c(SCC(=O)N/N=C/c3cccnc3)nc3ccccc3c2=O)cc1`, the growth was 93.3% (inactive).
Regarding `O=C(NNC(=O)c1cccc(Cl)c1)c1ccccc1`, the growth is 108% (inactive).
The same measure, in the same setting: with `N=c1nc(N2CCCCC2)cc(N)n1O` the figure was 115% (inactive).
Still for that read-out and setting: under `Cc1ccc(C)c(NC(=O)c2sc3c(=O)[nH]cnc3c2C)c1` stands 93.4% (inactive); under `C=CCOC(=O)C1=C(C)NC2=C(C(=O)CCC2)C1c1ccc(F)cc1` (centres undefined), 92.4% (inactive).
On the same count and under the same terms, under `COc1ccc(-c2cnc(-c3ccncc3-c3cccc(OC)c3)o2)cc1` stands 19.4% (inactive); under `O=C(Nc1ccncc1)C(=O)c1cn(S(=O)(=O)c2cccc(Cl)c2F)c2ccccc12`, 63.7% (inactive); under `Cc1ccccc1Nc1n[nH]c(Cc2ccccc2)n1`, 102% (inactive).
`Oc1ccccc1-c1nnc(COc2ccc(Cl)cc2Cl)o1`: the growth was 57% (inactive).
The same measure, in the same setting: with `CS(=O)(=O)c1ccc(C(=O)N/N=C/c2ccccc2O)cc1` the figure was 54.8% (inactive).
Same read-out and setting: under `CCCCCCCCCCCCCCCCCC(=O)OCCCCCCCCCCCCC` stands 108% (inactive); under `COc1cc(C2CC(c3ccc(C)cc3)=NN2C=O)ccc1Oc1nc2c(c(=O)n(C)c(=O)n2C)n1C` (centres undefined), 85.3% (inactive).
The same measure, in the same setting: with `COc1cc(C2CC(c3ccccc3)=NN2C=O)ccc1Oc1ccnc2cc(Cl)ccc12` (centres undefined) the figure was 36.7% (inactive); with `NC(N)=N/N=C/c1ccc(Cl)cc1`, 99.7% (inactive); with `O=c1c2cc(Cl)ccc2oc2ccc(OCCCCCN3CCCCC3)cc12`, 75.1% (inactive).
In the case of `COc1cc(Cl)cc(-c2nn(C(=O)NCCN3CCOCC3)cc2-c2ccncc2)c1`, the growth was 84.9% (inactive).
The same measure, in the same setting: with `COc1ccc2nc3ccccc3c(NCc3ccc(Cl)cc3)c2c1` the figure was 28.3% (inactive).
Still for that read-out and setting: under `CN1C(=O)N(C)C2C1NN=c1s/c(=C\c3ccc(C(F)(F)F)cc3)c(=O)n12` (centres undefined) stands 39.5% (inactive); under `C=C1C(=O)O[C@H]2[C@H]1CC/C(COC(=O)NCc1cn(C)c3ccccc13)=C\CC[C@@]1(C)O[C@@H]21`, 38.4% (inactive).
On the same count and under the same terms, under `c1csc(-c2cnc3nonc3n2)c1` stands 72.8% (inactive).
Consider `Nc1nc(NC2CC2)cc(-c2cccc(Cl)c2Cl)n1`, for which the growth is 71.7% (inactive).

The next assay has as its system NCI-H226 lung. The description is as above. As to conditions: 10 µM unless noted.
Turning to `O=C1/C(=C/c2ccccc2)SC(=Nc2ccccc2)N1Nc1ccccc1`, the growth was -40.1% (active).
The same measure, in the same setting: under `COc1cnc2c(c1)C(=O)c1c-2n(CCCNC(C)C)c(=O)c2cc(Cl)ccc12` stands 25.5% (inactive).
Same read-out and setting: under `CCSCC1CC(O)(c2ccccc2)C(c2ccccc2)C(c2ccc(F)cc2)O1` (centres undefined) stands -4.42% (active).
On the same count and under the same terms, under `CN1C(=O)C(C2=NNC(c3ccccc3C(=O)O)C2)C(=O)N(C)C1=O` (centres undefined) stands 99.8% (inactive); under `NC(N)=NC1CCCCC1`, 101% (inactive); under `COc1ccc(C(=O)OC2C(OC3C(O)COC(O[C@H]4C[C@H]5[C@@H]6CC=C7C[C@@H](O)CC[C@]7(C)[C@H]6CC[C@]5(C)[C@H]4[C@H](C)C(=O)CCC(C)C)C3OC(C)=O)OCC(O)C2O)cc1` (some centres undefined), -14% (active).
As for `CC(C)(C)c1ccc(OC(=O)Nc2ccccc2)cc1`, the growth is 106% (inactive).
Regarding `CN1C2CCC1/C(=C\c1ccc(F)cc1)C(=O)/C2=C/c1ccc(F)cc1`, the growth is 55.6% (inactive).
The same measure, in the same setting: with `CCCCOC(=O)c1cc(O)c(O)c(O)c1` the figure was 96.7% (inactive).
On the same count and under the same terms, with `CCOC(=O)C1OC2(CCCC2)OC1C(=O)OCC` (centres undefined) the figure was 97.1% (inactive); with `O=C(Nc1cccc(-n2ccc3c(NC(=O)c4ccccc4)nccc32)c1)c1ccc(N2CCOCC2)c(C(F)(F)F)c1`, 33.5% (inactive).
The same measure, in the same setting: with `CCN(CC)CCCC(C)Nc1c(-c2ccccc2)cnc2cc(Cl)ccc12` (centres undefined) the figure was 115% (inactive); with `O=C1C=CN2C(=O)CC=CC2[C@@H]1O` (some centres undefined), 113% (inactive).
With `CC(=O)O[C@@H]1CC2C(C)(C)CCCC2(C)C2=C1C(=O)C(C(C)C)=CC2=O` (some centres undefined), the growth was -78% (active).
Same read-out and setting: under `O=C(Nc1ccc(-n2ccc3c(NC(=O)c4ccccc4)nccc32)cc1)c1ccc(N2CCOCC2)c(C(F)(F)F)c1` stands 43.1% (inactive); under `COc1cc(/C=C/c2cc(/C=C/c3ccc(O)c(OC)c3)n(C(=O)Nc3ccc(F)c(Cl)c3)n2)ccc1O`, -4.32% (active).
The same measure, in the same setting: under `COc1cc(OC)c2sc(-c3ccc(-n4cncc4-c4ccc(OC)c(N)c4)cc3)nc2c1` stands 94% (inactive).
Still for that read-out and setting: with `COc1ccc(C2=NNC(c3ccc(Oc4nc5c(c(=O)n(C)c(=O)n5C)n4C)c(OC)c3)C2)cc1` (centres undefined) the figure was 89.7% (inactive).
Turning to `NS(=O)(=O)c1ccc(CCn2c(SCC(=O)N/N=C/c3cccnc3)nc3ccccc3c2=O)cc1`, the growth was 83% (inactive).
The same measure, in the same setting: with `O=C(NNC(=O)c1cccc(Cl)c1)c1ccccc1` the figure was 96.2% (inactive); with `N=c1nc(N2CCCCC2)cc(N)n1O`, 92.7% (inactive).
The same measure, in the same setting: with `Cc1ccc(C)c(NC(=O)c2sc3c(=O)[nH]cnc3c2C)c1` the figure was 106% (inactive); with `C=CCOC(=O)C1=C(C)NC2=C(C(=O)CCC2)C1c1ccc(F)cc1` (centres undefined), 89.9% (inactive).
As for `COc1ccc(-c2cnc(-c3ccncc3-c3cccc(OC)c3)o2)cc1`, the growth was 15.3% (inactive).
With `O=C(Nc1ccncc1)C(=O)c1cn(S(=O)(=O)c2cccc(Cl)c2F)c2ccccc12`, the growth was 75% (inactive).
On the same count and under the same terms, with `Cc1ccccc1Nc1n[nH]c(Cc2ccccc2)n1` the figure was 100% (inactive); with `Oc1ccccc1-c1nnc(COc2ccc(Cl)cc2Cl)o1`, 66.2% (inactive).
The same measure, in the same setting: with `CS(=O)(=O)c1ccc(C(=O)N/N=C/c2ccccc2O)cc1` the figure was 55.2% (inactive).
With `CCCCCCCCCCCCCCCCCC(=O)OCCCCCCCCCCCCC`, the growth is 97.2% (inactive).
On the same count and under the same terms, under `COc1cc(C2CC(c3ccc(C)cc3)=NN2C=O)ccc1Oc1nc2c(c(=O)n(C)c(=O)n2C)n1C` (centres undefined) stands 84% (inactive); under `COc1cc(C2CC(c3ccccc3)=NN2C=O)ccc1Oc1ccnc2cc(Cl)ccc12` (centres undefined), 46.6% (inactive); under `NC(N)=N/N=C/c1ccc(Cl)cc1`, 80.1% (inactive).
`O=c1c2cc(Cl)ccc2oc2ccc(OCCCCCN3CCCCC3)cc12`: the growth is 86.7% (inactive).
Consider `COc1cc(Cl)cc(-c2nn(C(=O)NCCN3CCOCC3)cc2-c2ccncc2)c1`, for which the growth was 99.7% (inactive).
On the same count and under the same terms, with `COc1ccc2nc3ccccc3c(NCc3ccc(Cl)cc3)c2c1` the figure was 48.8% (inactive); with `CN1C(=O)N(C)C2C1NN=c1s/c(=C\c3ccc(C(F)(F)F)cc3)c(=O)n12` (centres undefined), 43.2% (inactive); with `C=C1C(=O)O[C@H]2[C@H]1CC/C(COC(=O)NCc1cn(C)c3ccccc13)=C\CC[C@@]1(C)O[C@@H]21`, 35.8% (inactive).
Still for that read-out and setting: with `c1csc(-c2cnc3nonc3n2)c1` the figure was 88.1% (inactive).
Still for that read-out and setting: under `Nc1nc(NC2CC2)cc(-c2cccc(Cl)c2Cl)n1` stands 92.3% (inactive).
